The structures appear in SMILES notation. Some of the results follow. A call without a number means that no potency is given here. Inconclusive results are not listed. Calls of active or inactive are those of the source. Calls follow the shape of the full dose curve.
Potency is read from the fitted curve at half-maximal effect.

The experiment deals with Polyprotein P1234 (Chikungunya virus (strain S27-African prototype)) (UniProt Q8JUX6). As to the kind of experiment: Secondary cell base assay for inhibitors of NSP2Pro Chikungunya virus (CHIKV) (AID 1964100). Also: nearly all actives have a fitted effect of over 70% in size. To be noted: cell-based CHIKV nsP2 protease reporter assay; series mostly up to 51.1 µM. The source says: PI: Natalia J. Martinez Ph.D.
National Center for Advancing Translational Sciences (NCATS),
National Institute of Health (NIH), Rockville, Maryland
Chikungunya virus (CHIKV) is a mosquito-borne RNA virus that has emerged as one of the most important global arboviral threats in the last decade. Although the first CHIKV vaccine has recently been FDA approved for use in healthy adults at increased risk, to date, there are no available antiviral drugs for CHIKV infection. CHIKV nsP2 protease plays a crucial role in the processing of the viral polypeptide precursor to release enzymes required for viral replication, thus making it a promising drug target for antiviral discovery. Here, we established a high-throughput pipeline to identify small molecule inhibitors of nsP2 proteolytic activity. The pipeline is composed of a suite of 1,536-well in vitro assays to support quantitative high-throughput (qHTS) screening campaigns. Specifically, we developed a fluorescence resonance energy transfer (FRET)-based assay using a fluorogenic peptide substrate encompassing an endogenous cleavage site and purified recombinant protease domain (nsP2pro). Using this assay, we interrogated ~37,000 small molecules, including those in drug repurposing libraries as well as chemically diverse and medicinal chemistry-friendly compounds. Hits were selected for follow-up validation against full-length nsP2 and an additional peptide. FRET-based 1,536-well assays for papain, hepatitis C virus NS3-4A, and human furin proteases were implemented to characterize compound selectivity. […] Novel compounds were identified to be potential nsP2 inhibitors and molecular docking analyses were performed to explain the binding mode of selected hits. In vitro antiviral activity was evaluated for a subset of compounds using a high-throughput CHIKV infection assay. To our knowledge, the pipeline presented here is unprecedented for CHIKV antiviral discovery research.
Described herein is the secondary cell-based assay using a reporter construct. Construct cloning was produced by gene synthesis (GeneScript). The Split Nluc reporter construct was cloned into the NheI/EcoRI sites of pcDNA3.1 (+). The Nterm HiBiT (86b) and Cterm LgBiT (11S) sequences of the Split Nluc reporter were separated by a flexible loop containing the nsp3/4 cleavage site ([…]) or a flexible loop without a cleavage site (12X GlySer). nsP2pro expression construct (amino acids 220-798, accession #MT933050) was cloned into the NheI/EcoRI sites of pcDNA3.1 (+) and contained a C-terminal Flag/6xHis tag. The gene synthesis of the Split Nluc reporter and West Nile Virus (WNV) NS2B/NS3 protease expression constructs was performed by Synbio Technologies. The Split Nluc reporter construct included the N-terminal HiBiT (86b) and C-terminal LgBiT (11S) sequences, separated by a loop containing the WNV NS2B/NS3 cleavage site ([…]). The WNV NS2B/NS3 protease expression construct (amino acids 1375-1693, accession #NC_009942) contained a C-terminal Flag/6xHis tag. Both constructs were cloned into the XbaI/AgeI sites of pcDNA3.4.
PROTOCOL TABLE (as described by Inglese J, Shamu CE and Guy RK. 2007)
SEQUENCE No. (e.g., 1, 2, 3, etc.); […] (e.g., Cells, Incubation, Reagent, etc.); VALUE; DESCRIPTION.
1a; Cell Transfection; Lipofectamine 2000.
1b; Cell; 4 uL; Aurora 1536-well, white, tissue culture plate.
2; Incubation; 4 hr; 37C, 5% CO2, 95% humidity.
3; Compound; 20 nL; Echo 650 Liquid Handler.
4; Incubation; overnight; 37C, 55 CO2, 95% humidity.
5; Reagent; 4 uL; Nano-Glo Luciferase assay system.
6; Centrifugation; 2 sec.
7; Detection; Luminescence; ViewLux plate reader (PerkinElmer).
NOTES (numbers refer to sequence numbers above).
1a. […]
As for `CCOc1ccc(N(Cc2ccccc2)C(=O)c2nc(S(C)(=O)=O)ncc2Cl)cc1`, the Potency is 2.31 µM (active). For `COC([CH2][Hg])CNC(=O)c1ccccc1OCC(=O)O` (centres undefined) the value was “inactive”; for `CCOc1ccc(NC(=O)c2c(NC(=O)Cc3ccccc3)sc3c2CCCCC3)cc1`, “inactive”. As for `Cc1cc(C)cc(NC(=O)CSc2oc(-c3ccccc3)nc2S(=O)(=O)c2ccc(Cl)cc2)c1`, the entry is “inactive”. As for `CC1=C(/C=C/C(C)=C/C=C/C(C)=C/C=C/C=C(C)/C=C/C=C(C)/C=C/C2=C(C)CCCC2(C)C)C(C)(C)CCC1`, the entry is “inactive”; as for `C[C@@H]1[C@H](O)[C@@H]2OC(=O)C3=C2[C@H](CCC3)[C@@]12C[C@@H](c1ccoc1)OC2=O`, “inactive”; as for `Cc1ccc(N[S+](=O)([O-])c2cc3c(cc2N[C@@H](C)CO)NC(=O)CC3)cc1N[C@@H](C)CO`, “inactive”.

Regarding `C=CC(=O)c1ccc2ccccc2c1`, the Potency result was “inactive”. `Cn1nnnc1Sc1ncnc2n[nH]c(-c3cccc(S(C)(=O)=O)c3)c12`: the Potency is 11.2 µM (active). For `C=Cc1c(C)c2cc3nc(cc4[nH]c(cc5nc(cc1[nH]2)C(C)=C5CCC(=O)O)c(CCC(=O)OC)c4C)[C@@]1(C)C3=CC=C(C(=O)OC)[C@H]1C(=O)OC` the value was “inactive”. Regarding `CCc1ccccc1NC(=O)c1cnn(-c2ccc(F)cc2)c1C1CCNCC1`, the Potency result is “inactive”. On to `Oc1ccc(OC2CCCCO2)cc1` (centres undefined), for which the Potency result was “inactive”. Regarding `CCOc1ccc(NC(=O)c2c(NC(=O)Cc3ccccc3)sc3c2CCC(C)C3)cc1` (centres undefined), the Potency entry was “inactive”. For `CCC(C)C(=O)OC1C(C)C2(O)C(C=C(CO)CC3(O)C(=O)C(C)=CC32)C2C(C)(C)C12OC(=O)C(C)C` (centres undefined) the value was “inactive”; for `C[C@@H]1C[C@@H](O)[C@@]23CO[C@]2(CO)C[C@@H](O)CC3[C@@]12CC(c1ccoc1)OC2=O` (some centres undefined), “inactive”. As for `CC(=O)N[C@@H](C(=O)O[C@H]1CCC(C)(C)[C@@H]2CCC3=C(COC3=O)[C@@]12C)C(C)C`, the entry is “inactive”; as for `CO[C@]1(NC(=O)CSC(F)F)C(=O)N2C(C(=O)O)=C(CSc3nnnn3CCO)CO[C@H]21`, “inactive”; as for `Cc1c(S(=O)(=O)O)oc2c1C(=O)C(=O)c1c-2ccc2c1CCCC2(C)C`, “inactive”. As for `C[C@@H]1O[C@@H](O[C@@H]2[C@@H](O)[C@H](OCCc3ccc(O)c(O)c3)O[C@H](CO[C@@H]3O[C@H](CO)[C@@H](O)[C@H](O)[C@H]3O)[C@H]2OC(=O)/C=C/c2ccc(O)c(O)c2)[C@H](O)[C@H](O)[C@H]1O`, the entry is “inactive”.

The values above are taken from PubChem BioAssay (NCATS).
